Test results: PubChem BioAssay AID651719 (The Scripps Research Institute Molecular Screening Center, 2012)
The whole screen tested about 360,000 compounds, of which about 1,600 (0.44%) were called active. The entries come from a sample that favours actives as a whole. Unmarked numbers belong to inactive results.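 Rule for the calls: active = inhibition above the screen-wide average plus 3 SD (cut at about 13% in these data); inactive = the rest.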

Target: Galanin receptor type 3 (Homo sapiens) (UniProt O60755)
Assay: blockers of human galanin receptor 3 – cell-based, fluorescence readout, primary screen (AID 651719);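 note: forskolin and galanin both at EC90 stimulate the cells; cAMP rise reported by CNG channel membrane potential dye signal; 0% = forskolin plus galanin with DMSO and 100% = forskolin alone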
Details: HEK293 GalR3-CNG cAMP membrane potential fluorescence; at 3 µM; stronger effect = higher value; galR3 body fused to GalR1 C-terminus

Galanin receptor type 3 (Homo sapiens), sequence (O60755 1-299 limits assumed): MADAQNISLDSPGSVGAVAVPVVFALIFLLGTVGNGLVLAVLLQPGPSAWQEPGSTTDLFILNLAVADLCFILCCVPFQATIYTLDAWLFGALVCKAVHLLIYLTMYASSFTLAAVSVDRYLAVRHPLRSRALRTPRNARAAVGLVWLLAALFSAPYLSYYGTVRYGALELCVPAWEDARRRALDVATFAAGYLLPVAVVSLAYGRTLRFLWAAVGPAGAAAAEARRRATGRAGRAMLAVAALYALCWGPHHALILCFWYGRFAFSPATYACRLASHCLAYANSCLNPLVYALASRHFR

SMILES	inhibition
COc1ccc(C2=CN(Cc3ccccc3)C(c3ccc(OC)cc3)CC2=O)cc1 (stereo not drawn)	-4.04%
Cn1cnc([N+](=O)[O-])c1Sc1n[nH]c(N)n1	-10.2%
CCN(CC(=O)NCc1ccc(Cl)cc1)C(=O)c1c(C)noc1C	-4.16%
Nc1ncnc2c1ncn2C1OC(CO)CC1O (stereo not drawn)	53.3% (active)
Cn1cnc([N+](=O)[O-])c1Nc1ccccc1O	13.4% (active)
O=C(Nc1ccc(CSc2ccccc2)cc1)c1ccc(CN2CCOCC2)cc1	95.3% (active)
COc1ccc(C2Nc3ccccc3C(=O)N2Cc2ccccc2)cc1Cn1nnc2ccccc21 (stereo not drawn)	-2.99%
CCCCNC(=O)c1ccccc1NC(=O)C1=C(C)OCCS1	103% (active)
COc1ccc(-c2ccccc2C2Cc3nnccc3CN2C(=O)Nc2ccccc2)cc1 (stereo not drawn)	-8.69%
CCOc1ccccc1C(=O)N1CCC[C@@H]1C(=O)N1CCC[C@H]1C(=O)NCc1ccccc1	-4.67%
Nc1ccn([C@@H]2O[C@H](C(=O)N[C@H]3CCCCNC3=O)[C@@H](O)[C@H]2O)c(=O)n1	-3.96%
CC(=NNC(N)=O)c1ccc(Cl)c(-n2cccc2)c1	-8.67%
COc1ccc(C2C(C#N)=C(N)Oc3n[nH]c(C)c32)cc1CN1CCN(c2ccc(F)cc2)CC1 (stereo not drawn)	-5.67%
Cc1cc(OC(=O)NCCc2ccc(F)cc2)ccc1F	-6.58%
Cc1cc(N2CCN(C(=O)OC(C)(C)C)C[C@H]2C)ccc1N1CCN(Cc2ccccc2)[C@H](C)C1	-6.01%
Cn1nccc1C(=O)NC1CCCc2c1cnn2-c1ccc(F)cc1F (stereo not drawn)	99.2% (active)
COC(=O)[C@]12C[C@H](CC(=O)NCCCCc3ccccc3)C(=O)N(Cc3ccc4c(c3)OCO4)C1=C[C@H](C(C)(C)C)O[C@@H]2C	-7.85%
OC(c1ccccc1)(c1ccccc1)C1CCN(CCCOc2ccc(-c3ccsc3)cc2)CC1	-4.38%
CCCN1Cc2cccc(C(=O)Nc3ccc(S(=O)(=O)N4CCCCCC4)cc3)c2C1=O	-8.35%
C=CC[C@]12C[C@@]3(O[C@H](c4ccc(C(F)(F)F)cc4)N=C3C[C@H](c3ccc(OC)cc3)[C@H]1C)N(C1CCN(Cc3ccccc3)CC1)C2=O	-4.57%
CC(CCc1ccccc1)NCC(O)c1cccc([N+](=O)[O-])c1 (stereo not drawn)	26.9% (active)
COC(=O)C1=C(C)N(Cc2cccc(C(F)(F)F)c2)C(=NCc2cccc(C(F)(F)F)c2)NC1c1ccccc1C(F)(F)F (stereo not drawn)	-1.24%

SMILES	inhibition
Cc1cc(Br)cn2c(Cc3ccccc3C(F)(F)F)c(-c3ccc(C#N)cc3)nc12	-0.22%
N#Cc1ccc(OCCCN2CCC(C(O)(c3ccccc3)c3ccccc3)CC2)c(F)c1	-9.27%
O=C1Nc2ccccc2C1=NN=Cc1ccco1	-6.76%
Cc1ccc2nc(CN(C)C(=O)[C@@H](Cc3ccccc3)NC(=O)[C@H]3O[C@@H](n4ccc(=O)[nH]c4=O)[C@H](O)[C@@H]3O)[nH]c2c1	-7.44%
CC(=O)c1c(C)[nH]c(C(=O)COC(=O)c2cccs2)c1C	-4.13%
CC(C[N+](C)(C)C)OC(N)=O (stereo not drawn)	-2.23%
O=C(CCc1ccccc1)Nc1nn[nH]n1	-3.85%
COC(=O)Cc1nnn2c1[C@H](C)[C@H](c1ccccc1Br)OCC2	-3.41%
O=C(Nc1ccccc1Cl)c1ccccc1S(=O)(=O)c1ccccc1[N+](=O)[O-]	0.75%
Cc1nnc(SCC(=O)NNC(=O)c2ccc(Cl)cc2)n1CC1CCCO1 (stereo not drawn)	-3.6%
O=C(/C=C/c1c(Cl)cccc1Cl)NCc1ccccc1	-6.6%
CCCN1Cc2cccc(C(=O)NCc3ccccc3)c2C1=O	-3.84%
CC[C@H](NC(=O)[C@H](Cc1ccccc1)NC(=O)[C@H]1O[C@@H](n2cnc3c(=O)[nH]c(N)nc32)[C@H](O)[C@@H]1O)c1ccccc1	-6.3%
Cc1nc(NC(=O)C(C)(C)C)sc1[N+](=O)[O-]	-6.84%
COc1cc(NC(=O)c2cc([N+](=O)[O-])ccc2Br)ccc1NC(=O)c1ccco1	22.4% (active)
CC1(C)OC(=O)C2=C(CC(CCc3ccccc3)OC2c2ccc(Cl)cc2)O1 (stereo not drawn)	-5.79%
Cn1c(N)c(C(=O)COC(=O)COc2ccc(Cl)cc2)c(=O)n(C)c1=O	-5.52%
O=C(N[C@H](Cc1ccccc1)C(=O)N1CCCN(Cc2cccs2)CC1)[C@H]1O[C@@H](n2ccc(=O)[nH]c2=O)[C@H](O)[C@@H]1O	-5.35%
COc1ccc(C(=O)NC2CC(C)(C)Cc3c2cnn3-c2ccccc2C)o1 (stereo not drawn)	-3.9%
O=C(CC1C(=O)NCCN1CC(c1ccccc1)c1ccccc1)NCCc1cn[nH]c1 (stereo not drawn)	13.4% (active)
Cc1c(N=Nc2ccc(N(C)C)cc2)c(=O)n(-c2ccccc2)n1C	4.41%
